Ins promoter up: MIN6 insulin promoter up-regulation. MIN6 insulin promoter-GFP reporter, high-content imaging; hits give high values. z-score at 5 µM. 190,000 compounds, 0.3% hits;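 active means z-score above 3 at 5 µM with at least 500 cells counted in the well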
WT yeast gro inh: growth inhibition of WT yeast, mitochondrial fusion screen. inhibition, % at 10 µM. AID 1362. mitochondrial fusion phenotypic screen, WT strain. 190,000 compounds, 2.1% hits; in the data active means inhibition above about 58%; tested in S. cerevisiae
Autophagy mod: autophagy modulation, high-content screen; MEF GFP-LC3 puncta imaging; test concentration mostly 10 µM; calls only at 10 µM (by protocol); 190,000 compounds, 0.98% hits; AID 463193;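 active means percentage of spot-positive cells more than 3 SD above its plate mean, without a fluorescence outlier flag or 80% toxicity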;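 further: spot-positive cell cutoff set from DMSO-treated cells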
Lmaj promast: Leishmania major promastigote growth inhibition; Leishmania major promastigotes, resazurin fluorescence viability; inhibition, % at 10 µM; 200,000 compounds, 9% hits; AID 1063; in the data active means inhibition above about 50%;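 further: promastigotes grown with compound for 44 hours at 28 °C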
Insulin prom inh: TRM-6 insulin promoter activity inhibition | TRM-6 cells (human fetal islet line), insulin promoter-eGFP reporter, imaging; reporter expression induced with tamoxifen | inhibition, % at 2 µM | 130,000 compounds, 0.9% hits;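 active means inhibition above the mean plus 3 SD, with well images judged a real hit on visual review, cut at about 60% in these data, passing the limit was not always enough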
* hit, by the source's call. Only some compounds are listed: those with a hit (about 11% of all), similar ones and a draw of the others.

How did COc1ccc(Cc2noc(CN3CCN(C4CCc5ccccc5C4)CC3)n2)cc1OC (stereo not drawn) do in these assays?
Ins promoter up: -0.8; WT yeast gro inh: -10.3; Autophagy mod: inactive; Lmaj promast: 8.1

How did Cc1ccc(NC(=O)CCC(=O)NNC(=O)c2ccccc2Cl)c(C)c1 do in these assays?
Ins promoter up: 2.28; WT yeast gro inh: -4.5; Autophagy mod: inactive; Lmaj promast: -8.6

How did COCCn1c(SCC(=O)c2ccc(Cl)cc2)nnc1C(C)C do in these assays?
Ins promoter up: 0.16; WT yeast gro inh: -8.4; Autophagy mod: inactive; Lmaj promast: -5.3

Results for Cc1ccnc(NC(NC(=O)C(C)C)(C(F)(F)F)C(F)(F)F)c1 ?
Ins promoter up: 0.33; WT yeast gro inh: 12.7; Autophagy mod: inactive; Lmaj promast: -6.5; Insulin prom inh: 37.5

What do the screens show for `O=C(COC(=O)c1ccc(S(=O)(=O)N2CCOCC2)cc1)NCc1cccs1`?
Ins promoter up: -0.61; WT yeast gro inh: -1.9; Autophagy mod: inactive; Lmaj promast: -3.9; Insulin prom inh: 5.0

What do the screens show for `Cc1cccc(C)c1NC(=O)c1cccc(COc2cc(Cl)ccc2Cl)c1`?
Ins promoter up: -0.84; WT yeast gro inh: -9.0; Autophagy mod: inactive; Lmaj promast: 4.6; Insulin prom inh: -13.3

What do the screens show for `COc1ccc(S(=O)(=O)Nc2cccc(F)c2)cc1C`?
WT yeast gro inh: 17.6; Autophagy mod: inactive; Lmaj promast: 65.4*; Insulin prom inh: -38.9

Results for O=C(NCc1cccnc1)/C(=C\c1ccc(-c2cccc(Cl)c2)o1)S(=O)(=O)c1ccccc1 ?
Ins promoter up: -0.16; WT yeast gro inh: 0.5; Autophagy mod: inactive; Lmaj promast: 100.3*; Insulin prom inh: 17.9

What do the screens show for `O=C(Cn1cnc([N+](=O)[O-])n1)N/N=C/c1cccc(Cl)c1`?
WT yeast gro inh: -3.8; Autophagy mod: inactive; Lmaj promast: 63.4*; Insulin prom inh: 20.0

Results for Cc1ccc(-c2nnc(Oc3ccc(NC(=O)c4ccccc4)cc3)c3ccccc23)cc1 ?
Ins promoter up: -0.29; WT yeast gro inh: 0.2; Autophagy mod: inactive; Lmaj promast: 24.6; Insulin prom inh: 29.6

Results for S=C(NCc1ccncc1)Nc1cccc(Cl)c1 ?
Ins promoter up: -0.19; WT yeast gro inh: -2.5; Autophagy mod: inactive; Lmaj promast: 12.0; Insulin prom inh: 15.6

How did CCC(=O)NC(c1cccs1)c1cc(Cl)c2cccnc2c1O (stereo not drawn) do in these assays?
Ins promoter up: -4.24; WT yeast gro inh: -4.9; Autophagy mod: active; Lmaj promast: 98.2*

How did O=C(O)CCCCCNS(=O)(=O)c1c(Cl)cccc1Cl do in these assays?
Ins promoter up: 0.4; WT yeast gro inh: 32.0; Autophagy mod: inactive; Lmaj promast: -3.2

Results for COC(=O)C(Sc1nc(C)cc(C)c1C#N)c1ccccc1 (stereo not drawn) ?
Ins promoter up: -0.2; WT yeast gro inh: 24.5; Autophagy mod: inactive; Lmaj promast: 98.2*; Insulin prom inh: -14.3

How did Cc1ccc(C)c2[nH]c(=O)c(C(c3nnnn3Cc3ccco3)N3CCc4ccccc4C3)cc12 (stereo not drawn) do in these assays?
WT yeast gro inh: 13.5; Autophagy mod: inactive; Lmaj promast: 93.7*

How did O=C(Cn1c(=O)oc2cc(S(=O)(=O)N3CCCC3)ccc21)N1CCN(c2ccccc2)CC1 do in these assays?
Ins promoter up: -0.4; WT yeast gro inh: -9.1; Autophagy mod: inactive; Lmaj promast: 100.0*

Results for Cc1ccc(C(=O)Nc2ccc(N3CCCC3)cc2)cc1 ?
Ins promoter up: 0.2; WT yeast gro inh: -15.8; Autophagy mod: inactive; Lmaj promast: 3.9

How did COC(=O)C1CCN(Cc2ccc(C)cc2)CC1 do in these assays?
WT yeast gro inh: 4.3; Autophagy mod: inactive; Lmaj promast: 90.8*; Insulin prom inh: -57.1

What do the screens show for `CC(C)(C)NC(=O)c1cccc(NC(=O)CSc2ccccc2)c1`?
Ins promoter up: 1.34; WT yeast gro inh: -5.3; Autophagy mod: inactive; Lmaj promast: 77.5*; Insulin prom inh: 10.0

How did O=C(CSc1nnc2ccccn12)NCc1ccco1 do in these assays?
Ins promoter up: -0.13; WT yeast gro inh: 1.1; Autophagy mod: inactive; Lmaj promast: -7.1; Insulin prom inh: 70.6*

Results for Cc1c(C(=O)N/N=C/c2ccc(-c3ccccc3[N+](=O)[O-])o2)sc(N)c1C#N ?
Ins promoter up: 0.35; WT yeast gro inh: -2.2; Autophagy mod: inactive; Lmaj promast: 71.1*

Results for CCCCn1c(N)c(Br)c(=O)[nH]c1=O ?
Ins promoter up: -0.29
